Values joined by “and” are separate entries in the source; they are usually repeats but may differ in a detail not shown here. Equal entries are not always repeated. Results filed as inconclusive are left out. Active and inactive are the calls of the source. Unless noted, calls follow the shape of the dose curve; as a rule, active = well fitted curve in the direction sought with a large enough effect; inconclusive = small, poorly fitted or top-dose-only effect, or another doubt; inactive = no such curve, though single readings can be large; an effect the other way counts as inactive or inconclusive.
Assays:
[1] = qHTS Assay for Identifying Gametocytocidal Compounds (AID 743244);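 also: % is scaled to controls: 0 for no effect and ±100 for the full control effect; actives lower the fluorescent signal which means gametocytes are killed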; conditions: P. falciparum 3D7 stage III-V gametocytes, alamarBlue, 72 h; max response: stronger effect = lower value
Method in brief: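 A resazurin-based viability read-out was applied to mature P. falciparum gametocytes: 72 h compound treatment, then 24 h dye incubation, with falling fluorescence signalling gametocytocidal effect.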

[2] = qHTS assay for environmental chemicals that activate the Aryl hydrocarbon Receptor (AhR) signaling pathway (AID 651777); conditions: 1A2-DRE human hepatoma cells, luciferase, 24 h; activation: stronger effect = higher value; also: % of control where 0% means no effect; nearly all actives have a fitted effect of over 15% in size
Method in brief: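 Concentration–response screening used 1,200 1A2-DRE cells per well, 24 hr compound exposure (37 C, 5% CO2), and One-Glo luminescence as the AhR-driven CYP1A2 reporter signal.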

[3] = target: Peroxisome proliferator-activated receptor alpha (Homo sapiens) (UniProt Q07869); test: qHTS assay for small molecule agonists of the peroxisome proliferator-activated receptor alpha (PPARalpha) signaling pathway (AID 651778); conditions: PathHunter PPARalpha complementation, chemiluminescence, 6 h; stronger effect = higher value; also: % of control where 0% means no effect
Sequence of Peroxisome proliferator-activated receptor alpha (Homo sapiens) (Q07869 whole entry, looked up): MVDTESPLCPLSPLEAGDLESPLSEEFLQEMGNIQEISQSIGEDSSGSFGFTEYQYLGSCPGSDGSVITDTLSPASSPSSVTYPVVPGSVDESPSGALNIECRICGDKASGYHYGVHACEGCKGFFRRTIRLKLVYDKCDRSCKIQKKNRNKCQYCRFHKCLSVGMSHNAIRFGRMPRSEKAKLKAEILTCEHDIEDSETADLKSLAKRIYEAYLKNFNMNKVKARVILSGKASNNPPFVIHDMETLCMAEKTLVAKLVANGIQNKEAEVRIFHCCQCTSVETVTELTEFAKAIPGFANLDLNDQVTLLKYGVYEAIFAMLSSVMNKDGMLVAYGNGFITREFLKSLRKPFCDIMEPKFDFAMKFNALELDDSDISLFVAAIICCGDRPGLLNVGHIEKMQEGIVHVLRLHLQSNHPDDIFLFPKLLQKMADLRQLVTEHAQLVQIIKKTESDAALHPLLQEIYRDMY
Method in brief: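 Cells plated at 2,000/well and held overnight at 37 C, 5% CO2, then compound added by pin tool for 6 hr; after PathHunter detection reagent and 60 min at room temperature, chemiluminescence from enzyme complementation was read.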

[4] = target: Nuclear receptor ROR-gamma (Homo sapiens) (UniProt P51449); test: qHTS assay for small molecule antagonists of the retinoid-related orphan receptor gamma (ROR-gamma) signaling pathway (AID 651802); also: nearly all actives have a fitted effect of over 60% in size; also: potency is read from the fitted curve at half-maximal effect
Sequence of Nuclear receptor ROR-gamma (Homo sapiens) (P51449 whole entry, looked up): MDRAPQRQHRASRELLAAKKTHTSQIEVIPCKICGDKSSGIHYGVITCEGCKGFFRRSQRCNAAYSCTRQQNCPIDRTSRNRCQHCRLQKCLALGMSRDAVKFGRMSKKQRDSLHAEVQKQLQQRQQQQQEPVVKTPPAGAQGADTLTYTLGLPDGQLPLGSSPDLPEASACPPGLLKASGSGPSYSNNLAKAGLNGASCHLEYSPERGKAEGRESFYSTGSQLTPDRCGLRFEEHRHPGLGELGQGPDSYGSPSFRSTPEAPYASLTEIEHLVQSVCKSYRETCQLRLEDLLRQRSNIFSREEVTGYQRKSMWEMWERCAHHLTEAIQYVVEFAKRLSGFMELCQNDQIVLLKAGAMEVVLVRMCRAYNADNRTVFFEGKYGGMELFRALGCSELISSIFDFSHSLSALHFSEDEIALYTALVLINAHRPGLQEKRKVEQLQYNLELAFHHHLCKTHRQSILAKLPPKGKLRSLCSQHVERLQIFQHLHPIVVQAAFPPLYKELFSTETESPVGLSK
Method in brief: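 Steps: cells dispensed; compound or DMSO transferred by pin tool; doxycycline added to induce the ROR response element-driven luciferase; plates held 16hr at 37C; ONE-Glo added and luminescence measured.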

[5] = qHTS assay for small molecule agonists of the antioxidant response element (ARE) signaling pathway measured by Nrf2-dependant transcriptional activity (AID 720636; active = well fitted curve in the direction sought with a large enough effect in the repeat runs; an effect the other way counts as inactive or inconclusive;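 also: HepG2 cells with an ARE-driven luciferase reporter; % of control where 0% means no effect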)
Method in brief: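 Attachment 6 hr at 37 C, then compound versus DMSO vehicle for 16 hr in ARE-luc HepG2 cells (1% dialyzed FBS); luminescence recorded 30 min after ONE-Glo addition at room temperature.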

[6] = qHTS assay for small molecule agonists of the antioxidant response element (ARE) signaling pathway measured by Nrf2-dependant transcriptional activity - cell viability counter screen (AID 720653; active = well fitted curve in the direction sought with a large enough effect in the repeat runs; an effect the other way counts as inactive or inconclusive; also: % is scaled to controls: 0 for no effect and ±100 for the full control effect); conditions: ARE-bla HepG2 viability, CellTiter-Glo ATP luminescence, 16 h; stronger effect = lower value
Method in brief: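 ARE-bla HepG2 cells (2,000/well) rested 5 hrs at 37C/5% CO2, then exposed to compounds in DMSO for 16 hrs. Viability was read in the same wells as intracellular ATP by luminescence, 30 min at room temperature after reagent addition.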

[7] = qHTS assay for cell viability of HEK293 cells (AID 743288); conditions: ATP luminescence (CellTiter-Glo), 18 h, stronger effect = lower value; also: % is scaled to controls: 0 for no effect and ±100 for the full control effect; nearly all actives have a fitted effect of over 50% in size
Method in brief: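 Steps: plate 2,000 parental HEK293 cells per well; incubate ≥5 h, 37 C; add compounds in DMSO; incubate 18 h, 37 C; add CellTiter-Glo; wait 30 min at room temperature; read luminescence.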

[8] = qHTS assay for cell viability of the p53RE-bla HCT-116 cell line (AID 743292); also: % is scaled to controls: 0 for no effect and ±100 for the full control effect; nearly all actives have a fitted effect of over 55% in size
Method in brief: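 Compound-exposed HCT-116 (p53RE-bla) cells, 4,000 per well, were kept 16 h at 37 C following a 5 h preincubation. Cell number was estimated from total ATP by CellTiter-Glo luminescence read after 30 min at room temperature.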

[9] = qHTS assay for small molecule antagonists of the retinoid-related orphan receptor gamma (ROR-gamma) signaling pathway - cell viability counter screen (AID 720652; active = well fitted curve in the direction sought with a large enough effect in the repeat runs; an effect the other way counts as inactive or inconclusive;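 also: CHO reporter cells with doxycycline-induced ROR-gamma expression; series mostly up to about 92 µM; compound exposure lasted 16 hr before ATP read; % is scaled to controls: 0 for no effect and ±100 for the full control effect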)
Method in brief: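 Steps: seed CHO cells bearing TET-inducible ROR and ROR response element-luciferase; rest 5 hr at 37 C; add compound, then doxycycline; incubate 16 hr; add CellTiter-Glo and read luminescence as ATP-based viability.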

[10] = target: Arylsulfatase A (Homo sapiens) (UniProt P15289); test: qHTS screen for enhancers of Arylsulfatase A (ASA1): LOPAC Validation Assay (AID 720538); conditions: outcome: dose series up to 57.5 µM
Sequence of Arylsulfatase A (Homo sapiens) (P15289 whole entry, looked up): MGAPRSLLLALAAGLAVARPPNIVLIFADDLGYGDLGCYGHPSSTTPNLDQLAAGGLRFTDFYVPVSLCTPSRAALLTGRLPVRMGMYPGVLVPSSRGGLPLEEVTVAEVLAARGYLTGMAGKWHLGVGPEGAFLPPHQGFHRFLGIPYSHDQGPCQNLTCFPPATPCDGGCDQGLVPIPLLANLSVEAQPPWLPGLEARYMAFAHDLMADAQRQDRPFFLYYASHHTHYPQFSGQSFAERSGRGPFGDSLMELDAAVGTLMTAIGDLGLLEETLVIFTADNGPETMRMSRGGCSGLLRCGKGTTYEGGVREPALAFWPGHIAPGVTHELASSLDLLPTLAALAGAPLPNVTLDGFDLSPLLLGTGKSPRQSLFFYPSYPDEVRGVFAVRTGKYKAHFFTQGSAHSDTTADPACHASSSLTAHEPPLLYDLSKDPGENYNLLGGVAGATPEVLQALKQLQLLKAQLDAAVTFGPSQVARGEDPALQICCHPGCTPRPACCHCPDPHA
Method in brief: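 SV40-transformed fibroblasts from an MLD patient (ASA-I179S) were treated with compound for 48 h at 37 C. They were then lysed with 0.5 mM pNCS substrate (final) for 14 h at room temperature and stopped with NaOH; signal read by fluorescence (Ex 525/Em 598 nm), with increase denoting enhanced activity.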

[11] = qHTS for compounds that reverse cellular toxicity of Amyloid beta (A-beta) peptide in yeast: LOPAC Validation Assay (AID 720559);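 also: plate controls were DMSO for no effect and equimolar ferric chloride plus clioquinol rescue for full effect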
Method in brief: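 Yeast expressing toxic A-beta grown with pinned compounds at 30 C for 48 hr. Growth measured as absorbance at 600 nm; data normalized to DMSO and to an equimolar FeCl3/clioquinol mixture as positive control.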

[12] = qHTS for Activators of Parkin Expression: LOPAC Validation Assay (NLuc Reporter) (AID 720572;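 also: 0% = DMSO and 100% = positive control compound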)
Method in brief: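 Cells harboring the Parkin-promoter coincidence reporter were treated for 24 h at seven concentrations. NLuc output was measured sequentially after the FLuc channel and scaled between DMSO and positive control values.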

[13] = qHTS for Activators of Parkin Expression: LOPAC Validation Assay (FLuc Reporter) (AID 720573;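 also: 0% = DMSO and 100% = positive control compounds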)
Method in brief: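 Neuronal cell line stably expressing FLuc/NLuc coincidence reporter under the Parkin promoter, 1,500 cells/well, dosed 24 h after seeding in 7-point series for 24 h at 37 C. FLuc luminescence read; normalized to DMSO and positive control (100%).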

[14] = target: T1, Hexokinase-4 (Homo sapiens) + Glucokinase regulatory protein (Homo sapiens) (UniProt P35557+Q14397); test: qHTS assay for inhibitors of recombinant human GCK-GKRP interaction: Diaphorase-coupled assay (AID 743205)
T1 sequence (P35557 whole entry, looked up): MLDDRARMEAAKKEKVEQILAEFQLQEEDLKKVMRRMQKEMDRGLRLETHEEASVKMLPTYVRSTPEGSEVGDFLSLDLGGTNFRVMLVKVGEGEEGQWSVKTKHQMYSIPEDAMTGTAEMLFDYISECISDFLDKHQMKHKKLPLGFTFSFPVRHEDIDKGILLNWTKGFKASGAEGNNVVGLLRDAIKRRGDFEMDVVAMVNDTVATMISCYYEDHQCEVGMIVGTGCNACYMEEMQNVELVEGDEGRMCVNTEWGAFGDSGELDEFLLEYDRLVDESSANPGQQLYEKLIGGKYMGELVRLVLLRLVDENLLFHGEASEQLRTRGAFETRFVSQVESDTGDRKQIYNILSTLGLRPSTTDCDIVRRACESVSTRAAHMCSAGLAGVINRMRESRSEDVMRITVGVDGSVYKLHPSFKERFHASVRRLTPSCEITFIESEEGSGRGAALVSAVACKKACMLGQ
T1 sequence (Q14397 whole entry, looked up): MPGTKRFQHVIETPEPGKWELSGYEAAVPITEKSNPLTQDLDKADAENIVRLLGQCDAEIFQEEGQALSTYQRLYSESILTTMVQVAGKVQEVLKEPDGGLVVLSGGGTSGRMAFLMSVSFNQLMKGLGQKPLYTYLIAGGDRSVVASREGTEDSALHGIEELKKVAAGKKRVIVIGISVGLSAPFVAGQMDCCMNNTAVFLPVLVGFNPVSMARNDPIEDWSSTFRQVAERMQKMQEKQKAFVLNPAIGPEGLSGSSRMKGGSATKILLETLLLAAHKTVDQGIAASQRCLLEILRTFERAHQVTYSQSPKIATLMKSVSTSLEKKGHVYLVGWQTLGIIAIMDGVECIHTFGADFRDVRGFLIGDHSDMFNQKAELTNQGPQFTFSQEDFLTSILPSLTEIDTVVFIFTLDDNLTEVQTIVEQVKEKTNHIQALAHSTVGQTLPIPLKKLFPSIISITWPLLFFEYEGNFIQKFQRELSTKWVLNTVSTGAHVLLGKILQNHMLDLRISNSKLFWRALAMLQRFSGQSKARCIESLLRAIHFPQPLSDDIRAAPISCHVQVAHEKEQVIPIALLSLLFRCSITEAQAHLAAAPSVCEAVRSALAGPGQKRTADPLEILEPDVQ
Method in brief: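 Compounds pre-incubated 20 min with substrate, then 10 nM GST-GCK with 10 nM FLAG-GKRP added. GCK activity coupled via G6PDH and diaphorase to resorufin (5 mM glucose, 0.4 mM ATP, 0.15 mM NADP+, pH 7.6), read kinetically over 30 minutes at Ex 525/Em 590 nm.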

[15] = target: T1, Hexokinase-4 (Homo sapiens) + Glucokinase regulatory protein (Homo sapiens); test: qHTS assay for inhibitors of recombinant human GCK-GKRP interaction: ADP-Glo assay (AID 743206);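 also: plate controls were DMSO plus enzyme for no effect and no enzyme for full effect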
Method in brief: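 Pin-transferred compounds meet a 15 nM GST-GCK/15 nM FLAG-GKRP/2 uM S6P mix (dispense concentrations). ATP is then added to 0.4 mM final with 5 mM glucose, and the reaction runs 60 min at room temperature. ADP is quantified luminescently.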

[16] = target: T1, Hexokinase-4 (Homo sapiens) + Glucokinase regulatory protein (Homo sapiens); test: qHTS assay for inhibitors of recombinant human GCK-GKRP interaction: HTRF assay (AID 743207);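 also: 0% = DMSO with GCK present and -100% = DMSO wells lacking GCK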
Method in brief: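 HTRF binding of 5 nM GST-GCK and 5 nM FLAG-GKRP with 2 uM S6P in pH 7.1 Hepes buffer (MgCl2, KCl, DTT, Tween 20, BSA). Anti-FLAG XL665 and anti-GST donor added, 60 min at room temperature; 665/615 nm read, normalized to with- and without-GCK controls.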

OC1C(O)C(O)C(O)C(O)C1O (stereo unspecified)
inactive: max response [1] 0.49%

COc1ccc(C(Cl)=C(c2ccc(OC)cc2)c2ccc(OC)cc2)cc1
inactive: activation [2] -0.915% | max response [3] -4.66% | outcome [5] | max response [6] -11.1% | max response [1] 5.06% | max response [7] -29.7% | outcome [8]
active: Potency [4] 18.8 µM

CC1(COc2ccc(CC3SC(=O)NC3=O)cc2)CCCCC1 (stereo unspecified)
inactive: max response [6] -9.6% | max response [1] 2.09% | max response [7] -6.86%

CC1(C)OC[C@@H]2O[C@@]3(C(=O)O)OC(C)(C)O[C@H]3[C@@H]2O1
inactive: activation [2] 1.2% | max response [3] -1.9% | outcome [5] | max response [6] -0.898% | max response [1] -4.16% | max response [7] -6.28% | outcome [8]

C#C[C@]1(OC(C)=O)CC[C@H]2[C@@H]3CCC4=C/C(=N/O)CC[C@@H]4[C@H]3CC[C@@]21CC
inactive: max response [1] -2.23%

OC[C@H]1O[C@@H]2O[C@H]3[C@H](O)[C@@H](O)[C@@H](O[C@H]4[C@H](O)[C@@H](O)[C@@H](O[C@H]5[C@H](O)[C@@H](O)[C@@H](O[C@H]6[C@H](O)[C@@H](O)[C@@H](O[C@H]7[C@H](O)[C@@H](O)[C@@H](O[C@H]8[C@H](O)[C@@H](O)[C@@H](O[C@H]1[C@H](O)[C@H]2O)O[C@@H]8CO)O[C@@H]7CO)O[C@@H]6CO)O[C@@H]5CO)O[C@@H]4CO)O[C@@H]3CO
inactive: max response [3] -4.97% | Potency [4] | outcome [5] | outcome [9] | max response [6] -6.08% | max response [1] 2.64% | max response [7] -3.67% | outcome [8]

CCCCCCCCCCCCCCCC(=O)O
inactive: activation [2] 0.499% | outcome [5] | max response [6] -12.5% | max response [1] 2.07% | max response [7] -2.84% | outcome [8]

CN=C(N)NCCC[C@H](N)C(=O)O
inactive: outcome [10] inactive; inhibitor; fitted 0.0054 uM | outcome [11] | outcome [12] | outcome [13] | outcome [14] | outcome [15] | outcome [16] | max response [1] -7.79% and 5.96% and -18.7%

NC(N)=NCc1cccc(I)c1
inactive: outcome [10] | outcome [11] | outcome [12] | outcome [13] | outcome [14] | outcome [15] | outcome [16] | max response [1] 10% and 7.9%

CCCc1ncc(C[n+]2ccccc2C)c(N)n1
inactive: max response [1] 8.25%

NC(=O)c1ccccc1O
inactive: activation [2] 2.51% | max response [3] 4.04% | outcome [5] | outcome [9] | max response [6] -0.33% | max response [1] -5.71% | max response [7] -5% | outcome [8]

CCCCOC(=O)CC(CC(=O)OCCCC)(OC(C)=O)C(=O)OCCCC
inactive: activation [2] 0.777% | max response [3] 5.65% | outcome [5] | max response [6] -1.72% | max response [1] 2.63% | max response [7] -16.9% | outcome [8]

Cc1cccc(C)c1NC(=O)CN1CCCCCC1
inactive: max response [1] 3.55%

C=C[C@H]1CN2CC[C@H]1C[C@@H]2[C@@H](O)c1ccnc2ccc(OC)cc12
inactive: activation [2] 4.17% | outcome [5] | outcome [9] | max response [6] 21.8% | max response [7] -3.56% | outcome [8]

O=C(O)c1ccc(S(=O)(=O)N(Cl)Cl)cc1
inactive: activation [2] 0.0057% | max response [3] 7.46% | Potency [4] | outcome [5] | outcome [9] | max response [6] 7.82% | max response [1] -8.91% | max response [7] 0.513% | outcome [8]

CCCCC(CC)COC(=O)c1ccc(N(C)C)cc1 (stereo unspecified)
inactive: activation [2] 8.87% and 0.16% | max response [3] 0.44% and -4.46% | outcome [5] | outcome [9] | max response [6] 0.308% and -6.35% | max response [1] 3.36% | max response [7] 4.36% and -3.29% | outcome [8]

CCCCCCCCCCCCCCCCO
inactive: activation [2] 1.7% | max response [3] 0.0651% | outcome [5] | max response [6] -4.14% | max response [1] 19.3% | max response [7] -3.2%

COc1cc([C@H]2Oc3cc([C@H]4Oc5cc(O)cc(O)c5C(=O)[C@@H]4O)ccc3O[C@@H]2CO)ccc1O
inactive: activation [2] 0.406% | max response [3] -8.58% | outcome [5] | outcome [9] | max response [6] -21.7% | max response [1] -1.37% | max response [7] 5.85% | outcome [8]

CCCCCCCCCCCCCC(=O)OC(C)C
inactive: activation [2] -0.593% | max response [3] -1.44% | outcome [5] | max response [6] -11.9% | max response [1] -3.41% | max response [7] -1.19% | outcome [8]

Reference: PubChem BioAssay (NCATS)
